Compounds without any hit were thinned out: in the full panel of roughly 83,000, 20% have a hit.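 48-hour exposure, single concentration, 96-well plates; percent growth endpoint where 0 means no net growth. Active: below 10.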 A number with no mark means an inactive call. Calls of active or inactive are those of the source.
Tests used:
Assay in all cases: NCI-60 one-dose screen, 48 h (100 = growth as untreated, 0 = no growth, -100 = all killed)
Conditions in all cases: 10 µM unless noted
NCI-H23 lung = test system: NCI-H23 lung
NCI-H226 lung = test system: NCI-H226 lung
NCI-H322M lung = test system: NCI-H322M lung
HOP-62 NSCLC = test system: HOP-62 NSCLC
NCI-H460 lung = test system: NCI-H460 lung
NCI-H522 lung = test system: NCI-H522 lung
A549/ATCC NSCLC = test system: A549/ATCC NSCLC
786-0 renal = test system: 786-0 renal
COLO 205 colon = test system: COLO 205 colon
HOP-92 NSCLC = test system: HOP-92 NSCLC

| SMILES | growth (NCI-H23 lung) | growth (NCI-H226 lung) [%] | growth (NCI-H322M lung) | growth (HOP-62 NSCLC) | growth (NCI-H460 lung) | growth (NCI-H522 lung) | growth (A549/ATCC NSCLC) | growth (786-0 renal) | growth (COLO 205 colon) | growth (HOP-92 NSCLC) [%] |
| --- | --- | --- | --- | --- | --- | --- | --- | --- | --- | --- |
| COc1cccc2c1C=CC1(O2)Oc2cccc(OC)c2C=C1C (stereo not drawn) | 34.8% | 57.4 | 46.1% | 55.9% | 7.1% (active) | 12.6% | 25.1% | 26.9% | 16.6% |  |
| O=C(O)CC1CCN(c2ccc3nnc(Cl)n3n2)CC1 | 93.9% | 98.7 | 96.2% | 93.3% | 108% | 96% | 103% | 100% | 107% |  |
| CC(C)[C@H]1c2[nH]c3ccccc3c2C[C@H]2C(=O)N(CCCCCCC(=O)NO)CC(=O)N12 | 87.6% | 102 | 88.4% | 85.7% | 78.5% | 42.8% | 98.7% | 97.3% | 83.8% |  |
| COC(=O)c1ccc(NC2=C(Cl)C(=O)C(C)=C(C)C2=O)cc1 | 68.5% | 72.9 | 99.6% | 66.2% | 79.3% | 53.1% | 81.5% | 84.9% | 104% |  |
| N#C/C(=C\c1ccc(-c2ccc(Cl)cc2)o1)C(=O)Nc1ncc(Cc2ccc(Br)cc2)s1 | -30.6% (active) | 40.3 | 19.1% | 5.97% (active) | -78.1% (active) | 4.79% (active) | -53% (active) | 23.4% | 41.1% |  |
| Cc1ccc(N2CCN(C3=C(Cl)C(=O)c4ncccc4C3=O)CC2)cc1 | 35.6% | 93.2 | 97.4% | 73.1% | 44.8% | 45.2% | 91.3% | 99.5% | 75.3% |  |
| C#CCn1cc(/C=N/Nc2nc(-c3ccc(Br)cc3)cs2)c2ccccc21 | 86.7% | 94.7 | 93.6% | 97.5% | 97.3% | 88.9% | 97% | 105% | 115% |  |
| CC(=O)Nc1cc(N2CCOCC2)c2nc(NC(=O)c3[nH]c(C)c(Cl)c3Cl)sc2c1 | 77.2% | 37.3 | 92.1% | 69.2% | 64% | 71.8% | 71.9% | 44.5% | 104% |  |
| O=C(CCCCCCNC(=O)C(O)(O)C(F)(F)F)Nc1nc2ccccc2s1 | 3.62% (active) | 25.4 | 8.24% (active) | 0.982% (active) | 8.87% (active) | -35.8% (active) | 4.79% (active) | 20.3% | -68.5% (active) |  |
| COc1ccc(C(=O)c2c(N)c(C#N)cn2-c2ccc(Cl)cc2Cl)cc1 | 93.3% | 97.2 | 93.8% | 99.7% | 100% | 90.3% | 93.4% | 103% | 109% |  |
| C#C[C@]1(O)CC[C@H]2[C@@H]3CC=C4c5sc(Nc6ccc(C)cn6)nc5CC[C@]4(C)[C@H]3CC[C@@]21C | 1.46% (active) | 11.5 | 25.1% | 6.21% (active) | 5.32% (active) | -21.5% (active) | 16.6% | -53.2% (active) | -24.4% (active) |  |
| CC1=C(C)C(=O)C(Nc2cccc(C(=O)OC(C)(C)C)c2)=CC1=O | 28.8% |  | 94.5% | 78.4% | 93.1% | 82.2% | 106% | 89.9% | 107% | 78.8 |

Source: PubChem BioAssay (NCI)
